Assay results reported in PubChem BioAssay (NCI).
The panel holds about 79,000 compounds, 15% with a hit somewhere; the sample as a whole holds those more often. A number with no mark means an inactive call. Activity calls are given as the source filed them. Cut-off read from the data, not from the text of the source: active = growth inhibition above about 70%; inactive = the rest.

Columns and labels:
[1] = NCI Yeast Anticancer Drug Screen. Data for the rad50 strain (AID 155);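 note: 0% = growth of vehicle-only cultures of the same strain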; settings: S. cerevisiae rad50 strain growth inhibition; at 50.0 µM; stronger effect = higher value
Outline: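 Readout: growth inhibition relative to vehicle-treated cultures. Compound exposure was carried out in a genetically defined yeast strain deficient in DNA damage repair.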

[2] = NCI Yeast Anticancer Drug Screen. Data for the mec2-1 strain (AID 157); settings: S. cerevisiae mec2-1 strain, at 50.0 µM, stronger effect = higher value
Outline: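 Cells of the genetically defined mec2-1 yeast strain are incubated with test compound. Inhibition of growth is calculated against vehicle-treated controls.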

[3] = NCI Yeast Anticancer Drug Screen. Data for the sgs1 mgt1 strain (AID 161);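 note: 0% = growth of cultures given vehicle only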; settings: S. cerevisiae sgs1 mgt1 strain, at 50.0 µM, stronger effect = higher value
Outline: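 Read-out: growth inhibition vs vehicle controls. Cells: mutant yeast strain deficient in DNA damage repair.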

[4] = NCI Yeast Anticancer Drug Screen. Data for the cln2 rad14 strain (AID 165);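 note: 0% = growth equal to vehicle treated cultures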; settings: S. cerevisiae cln2 rad14 strain, at 50.0 µM, stronger effect = higher value
Outline: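 The screen exposed genetically defined yeast (cln2 rad14) to test compounds and scored growth inhibition relative to vehicle-treated controls.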

[5] = NCI Yeast Anticancer Drug Screen. Data for the bub3 strain (AID 167); settings: S. cerevisiae bub3 mutant strain, at 50.0 µM, stronger effect = higher value
Outline: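 Readout: yeast growth inhibition, expressed relative to vehicle-only wells. The test organism is a mutant strain from a panel with lesions in DNA repair or checkpoint genes.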

[6] = NCI Yeast Anticancer Drug Screen. Data for the mlh1 rad18 strain (AID 175); settings: S. cerevisiae mlh1 rad18 strain growth inhibition; at 50.0 µM; stronger effect = higher value
Outline: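 Compound-treated yeast growth, normalised to vehicle controls. Strain bears defined DNA repair mutations.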

SMILES	growth inhibition [1]	growth inhibition [2]	growth inhibition [3]	growth inhibition [4]	growth inhibition [5]	growth inhibition [6]
COC1=C(OCc2ccccc2)C(=O)OC1C(O)CO (stereo not drawn)	-3.1%	11.4%	0.5%	-1.3%	-7.55%	-12%
Cc1cc(C)c(NS(=O)c2cccc(C(F)(F)F)c2)c(C)c1 (stereo not drawn)	-47.1%	-26.5%	-61%	-9.75%	-31.4%	-43%
O=C1NC2(CCN(CCCC3(c4ccc(F)cc4)OCCO3)CC2)Oc2ccccc21	-11.6%	-35.7%	-1.15%	-11.6%	5.8%	-55.7%
C/C(CC(=O)N(C(C)C)C(C)C)=N\NC(=O)c1ccncc1	-3.45%	-12.3%	-18.9%	18.7%	-10.7%	13.8%
CCN1C(=O)NC(C)(c2ccccc2)C1=O (stereo not drawn)	-2.9%	3.35%	-3.45%	-11.3%	10.1%	2.1%
COc1cc(/C=C2\C(=O)N(C(=O)c3ccc(NC(C)=O)cc3)N=C2C)ccc1O	-44.7%	-41.1%	-68.8%	-40.4%	-51%	-64%
C/C(CC(=O)Nc1ccc(C)c(C)c1)=N\NC(N)=S	-13.8%	-6.1%	1.45%	18.2%	0.05%	-2.4%
Cc1cccc(Cl)c1O	29.8%	-7.1%	23.6%	-23.8%	-7.75%	18.2%
O=C(c1ccc(O)cc1)C1N=NCC1c1ccccc1 (stereo not drawn)	-15.8%	-9.8%	-11.8%	-17.8%	56.8%	13.8%
C=C1C(=O)OC2C1CC(OC(C)=O)/C(C)=C/CCC1(C)OC21 (stereo not drawn)	-4.5%	-35.3%	6%	-6.25%	-27.6%	-68.2%
O=C(O)c1ccc(/C=N/NC(=S)Nc2cccc3cccnc23)cc1	22.1%	7.4%	6.6%	16.4%	10.2%	-17.1%
CCC(=O)OC1(c2ccccc2)C(CN(C)C)CCCC1CN(C)C (stereo not drawn)	-11.2%	-17.6%	-22.2%	-47.9%	2.85%	-14.9%
CCCCCC(C(O)C#N)C(O)(C(F)(F)F)C(F)(F)F (stereo not drawn)	94.7% (active)	80.7% (active)	58.8%	80.6% (active)	86.2% (active)	98% (active)
Oc1cccc2ccc[n+](CCc3ccccc3)c12	1.4%	9.15%	8.7%	-13.5%	-5.9%	31.6%
C#CC(CCC)NCCCC (stereo not drawn)	16.2%	-8.95%	-8.8%	3.05%	-4.9%	-1.95%
NC(=O)c1ncccc1C(=O)O	-9.2%	-9.65%	-18.6%	2.3%	-13.6%	-12.2%
O=C1CCCCC1CN1CCOCC1 (stereo not drawn)	-37.5%	-24.2%	-5.3%	-6.45%	-22.1%	-16.4%
CC(=O)NNc1nc(C)c(C(=O)/C=C/c2ccccc2Cl)s1	37.5%	16.1%	17.4%	19.4%	23.1%	43.5%
Cc1ccc(C(=O)OC(C)C)cc1N=NN(C)C	32.4%	-11.4%	11.1%	27.1%	6.45%	-15.9%

SMILES	growth inhibition [1]	growth inhibition [2]	growth inhibition [3]	growth inhibition [4]	growth inhibition [5]	growth inhibition [6]
CC(=O)NNc1nc(C)c(C(/C=C/c2ccc([N+](=O)[O-])cc2)=N/NC(N)=O)s1	23.6%	-12.7%	24.2%	16.6%	8.75%	10.3%
NC(=O)NNC(=O)NC12CC3CC(CC(C3)C1)C2	-19%	-11.8%	-10.2%	-45.8%	0.65%	21.6%
COc1ccc(CN2CCCN(Cc3ccc(OC)cc3)C2c2ccc([N+](=O)[O-])cc2)cc1	-0.3%	14.8%	12.8%	-18.7%	32.9%	-16.6%
C[N+](C)(C)C1=CC=CC=C1.Br[Br-]Br	22.5%	-29.6%	0.15%	4.7%	11.6%	-2.25%
CC(C)(C)C1CCC2c3c([nH]c4ccccc34)C3C(=O)N(c4ccccc4[N+](=O)[O-])C(=O)C3C2C1 (stereo not drawn)	-16.9%	-24.1%	-18.6%	4.8%	-15.3%	-26.6%
C=CC(O)C(O)C=C (stereo not drawn)	15.1%	-9%	20.4%	8.25%	12.9%	17.2%
CCOC(=O)c1[nH]c(C)c(C(=O)OC(C)(C)C)c1C	4.55%	14.8%	0.35%	10.4%	-4.65%	0.45%
Cc1c(-c2ccccc2)[nH]c2ccc(Cl)cc2c1=O	-7.5%	-30.9%	28.9%	2.8%	-5.1%	6.25%
C=CCNC(=S)Nc1ccc(OC(=O)NC2CCCCC2)cc1	6.4%	23.6%	15.1%	-7.85%	-2.4%	31.9%
COC(=O)C1(CC(=O)c2ccc(Cl)cc2)NC(=S)NC(=O)C1C#N (stereo not drawn)	13.6%	12.6%	8%	7.95%	-10.9%	22.5%
CN(C)c1ccc(/C=C/c2ccc(/C=C/c3ccc(N(C)C)cc3)cc2)cc1	-15.1%	-9.9%	5%	10.2%	-11.4%	20.8%
C(=N/Nc1ccncc1)/c1ccc2ccccc2n1	-1.8%	-22.6%	-11.4%	-26.9%	-7.65%	4.05%
CN(C)CCCSc1nc2ccccc2[nH]1	-7.85%	-13.8%	-20.6%	0.75%	7.1%	-6.6%
CCOC(=O)C(NC(=O)C(CCCCNP(=O)(OCC)OCC)NC(=O)C(C)NC(C)=O)C(C)C (stereo not drawn)	-10.7%	-10.4%	-8.4%	-25.6%	-1.35%	3.75%
COc1cccc(NC(=S)NNC(=S)NNc2ccccc2)c1	59.4%	60.2%	70.3% (active)	43%	65.2%	63.6%
OCCCCN(CCO)CCCCO	-2.75%	-7.25%	-1.5%	-12.4%	13.9%	-3.5%
O=C1CSC(C(N=Nc2ccc(Cl)cc2)c2nc3ccccc3[nH]2)=N1 (stereo not drawn)	-50.6%	-26.3%	-43.1%	-18.1%	-42.6%	-46.7%
CN1C(=O)c2c(ccc3c2OCO3)C2C(O)Cc3cc4c(cc3C21)OCO4 (stereo not drawn)	6.85%	9.9%	21.8%	27.9%	7.15%	-51%
O=c1[nH]cnc2c(C3OC(CO)C(O)C3O)[nH]nc12 (stereo not drawn)	-5.2%	-34.7%	-15.8%	3.3%	-16.8%	-0.45%
